# Pol beta inh: qHTS Assay for Inhibitors of DNA Polymerase Beta; Pol beta primer extension/strand displacement, fluorescence kinetic; Potency, µM (series often up to 114 µM), for inactives: top-dose activity change, negative = inhibition, most hits filed as inhibitors; actives 1.3% (n = 340,000); P06746; AID 485314, 2010; also: potency is read from the fitted curve at half-maximal effect; % is scaled to controls: 0 for no effect and ±100 for the full control effect
#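 Homogeneous kinetic assay of primer extension and strand displacement by 10 nM Pol beta, preincubated 15 min at room temperature with compound before 50 nM substrate (final) was added. Read at 0 and 10 min; four-parameter Hill fit.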
# POLK inh: qHTS for Inhibitors of Polymerase Kappa. DNA polymerase kappa (Homo sapiens), Q9UBT6. purified Pol kappa, fluorescent DNA synthesis assay, 10 min. Potency, µM (series often up to 107 µM), inactives show at the highest dose activity, negative = inhibition, most hits filed as inhibitors. actives 0.53% (n = 400,000); also: potency is read from the fitted curve at half-maximal effect; % is scaled to controls: 0 for no effect and ±100 for the full control effect
#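 10 nM Pol kappa was preincubated with compounds for 15 min at room temperature. Reaction started with 50 nM (final) substrate. Fluorescence read kinetically at 0 and 10 min.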
# WRN inhibitor: qHTS for Inhibitors of WRN Helicase. Bifunctional 3'-5' exonuclease/ATP-dependent helicase WRN (Homo sapiens), Q14191. WRN helicase unwinding, fluorescent forked duplex, kinetic. Potency, µM (titrated, usually from 114 µM), inactives show top-dose activity change, negative = inhibition, most hits filed as inhibitors. actives 0.46% (n = 360,000). AID 651768, 2012; also: potency is read from the fitted curve at half-maximal effect; % is scaled to controls: 0 for no effect and ±100 for the full control effect; nearly all actives have a fitted effect of over 55% in size
#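 Kinetic fluorescence helicase assay: unwinding of a quenched forked DNA duplex (100 nM final) with 2 mM ATP final raises red fluorescence (525/598 nm). Compounds sat 15 min at room temperature with 20 nM WRN beforehand.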
# Pol eta inh: qHTS for Inhibitors of Polymerase Eta; Potency, µM (top dose mostly 114 µM), for inactives: top-dose activity change, negative = inhibition, usual class: inhibitors; DNA polymerase eta (Homo sapiens), Q9Y253; actives 1.2% (n = 390,000); recombinant Pol eta, fluorescent DNA replication assay; also: potency is read from the fitted curve at half-maximal effect; % is scaled to controls: 0 for no effect and ±100 for the full control effect
#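 Fluorescent replication assay: 50 nM final substrate added after a 15 min room-temperature compound preincubation with 10 nM enzyme. Signal taken at 0 min and again at 10 min.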
# PI5P4Ka inh: qHTS for Inhibitors of phosphatidylinositol 5-phosphate 4-kinase (PI5P4K); PI5P4Kalpha enzyme, ADP-Glo luminescence, 60 min; active compounds read low; actives 1.2% (n = 330,000); max response, %; Phosphatidylinositol 5-phosphate 4-kinase type-2 alpha (Homo sapiens), P48426; active = max response of -50% or lower; inconclusive = between -30% and -50%; inactive = -30% or higher; also: value at the top dose of about 77 µM; % is scaled to controls: 0 for no effect and ±100 for the full control effect
# Target sequence (P48426 whole entry, looked up): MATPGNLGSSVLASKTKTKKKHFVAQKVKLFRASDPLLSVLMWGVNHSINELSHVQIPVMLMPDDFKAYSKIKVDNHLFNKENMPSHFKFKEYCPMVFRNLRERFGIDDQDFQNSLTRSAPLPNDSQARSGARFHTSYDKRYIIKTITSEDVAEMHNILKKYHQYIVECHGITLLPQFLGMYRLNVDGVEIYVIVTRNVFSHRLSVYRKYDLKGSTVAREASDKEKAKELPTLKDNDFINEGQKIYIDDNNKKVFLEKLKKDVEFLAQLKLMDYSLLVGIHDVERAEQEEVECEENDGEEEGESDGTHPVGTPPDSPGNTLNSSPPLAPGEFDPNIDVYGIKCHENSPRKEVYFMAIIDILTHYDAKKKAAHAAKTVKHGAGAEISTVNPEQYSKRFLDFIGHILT
#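 ADP-Glo luminescence end-point after a 60 min room-temperature kinase reaction. PI5P4Kalpha and substrate in HEPES pH 7.4 buffer with EGTA, 0.1% CHAPS and 5% DMSO; ATP at 5 microM final.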
# Pol iota inh: qHTS for Inhibitors of Polymerase Iota. actives 1% (n = 390,000). AID 588590, 2011. Potency, µM (titrated, usually from 115 µM), for inactives: at the top dose activity, negative = inhibition, actives largely listed as inhibitors. DNA polymerase iota (Homo sapiens), Q9UNA4. Pol iota fluorescent replication assay, 10 min; also: potency is read from the fitted curve at half-maximal effect
#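 Fluorescent replication assay read twice, at 0 min and 10 min after adding 50 nM (final) substrate. Enzyme (10 nM) and compounds were first incubated 15 min at room temperature; enzyme-free buffer wells were negative controls.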
# Active calls of the source: *; ? = inconclusive; . = no result given; [ ] = another dose, or the depositor's remark. A selection: hits, their analogues and other compounds. The true share with any hit is near 2.8%. Unless noted, calls follow the shape of the dose curve; as a rule, active = well fitted curve in the direction sought with a large enough effect; inconclusive = small, poorly fitted or top-dose-only effect, or another doubt; inactive = no such curve, though single readings can be large; an effect the other way counts as inactive or inconclusive.
SMILES,Pol beta inh,POLK inh,WRN inhibitor,Pol eta inh,PI5P4Ka inh,Pol iota inh
CC1=Nc2ccccc2/C1=C/c1sc(=S)n(-c2cccc(C(=O)O)c2)c1O,-22.3%,?,?,35.5µM*,-55.4*,?
O=C(Cn1c(=O)oc2cc(S(=O)(=O)NCc3ccccc3)ccc21)NCc1ccc(F)cc1,56.2µM*,0.9%,.,-17.1%,.,21.8%
C=CCn1c(CNC(=O)c2cccs2)nnc1SCC(=O)Nc1ccc(C(=O)O)cc1,-1.4%,-27.9%,7.4%,?,-62.9*,30.7%
COc1ccc(-n2cc(CNCCCn3ccnc3)c(-c3cccc(F)c3)n2)cc1,2.0%,-4.2%,1.5%,-15.4%,-2.5,19.8%
Cc1nn(CCCC(=O)NCc2ccc(F)cc2)c(C)c1[N+](=O)[O-],?,-5.8%,7.4%,-20.5%,-2.6,11.7%
CN1C(=O)S/C(=C/c2cccn2-c2cccc(C(=O)O)c2)C1=O,?,-31.9%,-6.3%[11.6 µM],50.1µM*,-8.9,?
COC(=O)CCNC(=O)Cc1ccc(S(=O)(=O)N2CCCCC2)s1,.,-17.6%,-0.7%[11.6 µM],79.4µM*,?,?
CC1CCN(C(=O)c2[nH]cnc2C(=O)N2CCN(c3ccccc3)CC2)CC1,.,-3.4%,1.1%,-9.1%,-0.1,-11.8%
COc1cc(/C=C2\SC(N)=NC2=O)cc(Br)c1O,?,-40.4%,-15.1%,-0.4%,-70.5*,-16.8%
Cc1ccc(/C=C2\Oc3cc(OCC(=O)NN)ccc3C2=O)o1,0.0%,-13.5%,-8.2%[11.6 µM],-18.8%,-19.4,79.4µM*
Cc1cc2c(N)cccc2nn1,22.4µM*,89.1µM*,?,-10.6%,?,5.62µM*
COc1cccc(C2CC(c3ccccc3)=NN2S(=O)(=O)c2ccc(C)cc2)c1OC (stereo unspecified),50.1µM*,-31.7%,?,?,-3.4,-12.6%
CC(C)CC(=O)Nc1ccc(-c2nnn(CC(=O)NCc3ccco3)n2)cc1,?,-24.6%,-1.6%[11.6 µM],16.0%,-2.2,79.4µM*
COc1ccc(CCC(=O)OCc2csc(CC(=O)Nc3ccccc3C)n2)cc1,-10.8%,-9.2%,?,-8.1%,-9.1,0.3%
Clc1ccc(CCNc2nc3cc(Cl)c(Cl)cc3n3cnnc23)cc1,21.1%,9.5%,.,-4.4%,.,32.4%
CC1(C)CC(=O)C(N=Nc2cc(S(=O)(=O)N3CCOCC3)ccc2Cl)=C(O)C1,22.4µM*,1.5%,-4.9%,-17.7%,-1.5,2.7%
O=C(O)C1C2C=CC(O2)C1C(=O)NCCC1=CCCCC1 (stereo unspecified),?,-21.5%,-19.1%,50.1µM*,.,?
Cc1nc2cc(N3CCOCC3)c(NC(=O)C3CC3)cc2c(=O)n1Cc1ccccc1,39.6%,?,-8.2%[57.1 µM],20µM*,-27.4,?
CCC(C)C(NC(=O)/C(=C\c1ccccc1)NC(=O)c1ccc(OC)cc1)C(=O)O (stereo unspecified),11.6%,-5.3%,-23.9%,-12.4%,-23.9,86.7%
Cc1cc(S(=O)(=O)N2CCCC2)ccc1OCC(=O)NCc1ccco1,25.1µM*,-3.5%[60.1 µM],-10.8%,-17.0%,.,?
O=C(OCC(=O)N1CCCC1)c1cccs1,17.3%,3.3%,1.2%,-8.4%,-4.1,-7.5%
Cc1nnsc1C(=O)NC1CCCCC1,28.2%,-5.6%,4.2%,0.1%,.,-6.0%
CNC(=O)COc1coc(CN2CCN(c3ccc(F)cc3)CC2)cc1=O,-27.5%,5.7%,6.0%,-15.1%,-1.8,-0.5%
Cc1cc(N(C)C)c(C)cc1/C=C/c1ccnc2ccccc12,.,-19.4%,.,.,.,89.1µM*

# Screening results as filed in PubChem.
